Assay outcomes as filed in PubChem.
An excerpt weighted towards active compounds, which were near 7.9% of everything screened.
KB-V1 MDR tox = qHTS assay for MDR1-selective chemotherapeutics: Primary screen using the drug-selected MDR subline cells KB-V1; 400,000 tested, 3.4% active; KB-V1 MDR cells viability, CellTiter-Glo, 72 h; Potency, µM (top dose mostly 46.1 µM), hits mostly cytotoxic; also: % is scaled to controls: 0 for no effect and ±100 for the full control effect; nearly all actives have a fitted effect of over 60% in size
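KB-V1 MDR subline cells in DMEM (phenol-red free, 10% FBS) exposed to compounds in qHTS concentration series for 72 h at 37 degrees C. Viability read by CellTiter-Glo luminescence; concentration-effect curves fitted after normalization and correction.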
KB-3-1 tox = qHTS assay for MDR1-selective chemotherapeutics: Primary screen using the parental adenocarcinoma cell KB-3-1 | KB-3-1 viability, CellTiter-Glo ATP luminescence, 72 h | Potency, µM (top dose mostly 46.1 µM), hits mostly cytotoxic | 400,000 tested, 1.4% active; also: % is scaled to controls: 0 for no effect and ±100 for the full control effect; nearly all actives have a fitted effect of over 60% in size
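Cytotoxicity measured as CellTiter-Glo luminescence after 72 h at 37 C. Compound titrations were pinned onto drug-naive KB-3-1 parental adenocarcinoma cells grown in DMEM with 10% FBS, and normalized data fitted to concentration-response curves.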
SW480 rerep = A quantitative high throughput screen for small molecules that induce DNA re-replication in SW480 colon adenocarcinoma cells; SW480 DNA re-replication, Hoechst DNA content imaging, 48 h; Potency, µM (top dose mostly 46.1 µM), for inactives: at the highest dose re-replication activation, usual class: activators; 340,000 tested, 1.8% active; AID 624297, 2012; also: % of control where 0% means no effect; nearly all actives have a fitted effect of over 55% in size
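Compounds, transferred as 23 nL by pin tool, were incubated with cells for 48 hr; DNA content per nucleus was then quantified by Hoechst staining and fluorescence plate imaging.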
HT1080-NT tox = qHTS for induction of synthetic lethality in tumor cells producing 2HG: qHTS for the HT-1080-NT fibrosarcoma cell line | 360,000 tested, 1.6% active | Potency, µM (top dose mostly 46.1 µM), for inactives: at the top dose activity, negative = less viability, actives largely listed as cytotoxic | HT-1080-NT fibrosarcoma viability, CellTiter-Glo ATP luminescence, 48 h;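 also: NT is the 2HG producing partner of a matched IDH1 knockdown line; 0% = DMSO-treated cells and -100% = media-only wells without cells; nearly all actives have a fitted effect of over 55% in size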
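A 48-hour cytotoxicity screen used HT-1080-NT cells plated 2 hours before compound delivery. ATP-based CellTiter-Glo luminescence measured viability, normalized to DMSO and no-cell controls.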
HT1080 IDH1KD tx = qHTS for induction of synthetic lethality in tumor cells producing 2HG: qHTS for the HT-1080-IDH1KD cell line; HT-1080 IDH1 knockdown viability, ATP luminescence, 48 h; Potency, µM (top dose mostly 46.1 µM), for inactives: at the top dose activity, negative = toxicity, most hits filed as cytotoxic; 360,000 tested, 2% active;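 also: 0% = DMSO wells and -100% = cell-free medium wells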
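IDH1KD HT-1080 cells, 750/well, RPMI + 5% FBS; compound pinned after 2 h settling; 48 h, 37 °C; CellTiter-Glo luminescence; % activity normalised to DMSO and no-cell wells; curves fitted, classed by r2 and efficacy.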
MCF10A rereplic = A quantitative high throughput screen for small molecules that induce DNA re-replication in MCF 10a normal breast cells | MCF 10A DNA re-replication, Hoechst nuclear intensity, 48 h | Potency, µM (highest dose often 46.1 µM), inactives show at the highest dose activity, positive = re-replication, actives largely listed as activators | 350,000 tested, 2.9% active | AID 624296, 2012; also: % of control where 0% means no effect; nearly all actives have a fitted effect of over 50% in size
The depositor's hits bear a star; i = inactive; ? = inconclusive; nt = no result shown; ! = not confirmed by another sample. Calls follow the shape of the dose curve; as a rule, active = well fitted curve in the direction sought with a large enough effect; inconclusive = small, poorly fitted or top-dose-only effect, or another doubt; inactive = no such curve, though single readings can be large; an effect the other way counts as inactive or inconclusive. Potency is read from the fitted curve at half-maximal effect.

SMILES	KB-V1 MDR tox	KB-3-1 tox	SW480 rerep	HT1080-NT tox	HT1080 IDH1KD tx	MCF10A rereplic
Cn1c(/C(C#N)=C(\O)c2cccc(F)c2)nc2ccccc21	i	i	114%	?	?	20%
CCOc1ccc2nc(N(CCCN(C)C)C(=O)c3ccc4c(c3)CCCC4)sc2c1	i	21µM*	?	18µM*	?	?
COc1ccc(NCC(=O)Nc2ccc(C#N)cc2)cc1Cl	i	i	7%	-3%	-7%	2%
COc1cc(-c2cnc3c(NC=O)cc(-c4ccccc4Cl)cn23)cc(OC)c1OC	3.3µM*	1µM*	nt	?	?	nt
CC1(C)C2CCC1(CS(=O)(=O)Nc1ccc(S(=O)(=O)NC3CCCCC3)cc1)C(=O)C2 (stereo not given)	16µM*	i	4%	-7%	-9%	?
O=C(c1ccccc1)c1ccc(NCCCn2ccnc2)c([N+](=O)[O-])c1	5.2µM*	?	-5%	-24%	-21%	25%
COCCCN=C1NN=C(c2cc(C)n(-c3ccccc3F)c2C)CS1	i	7.3µM*	?	?	?	?
C=CCN(c1ccc(C(=O)Nc2cccc(C)c2)cc1)S(C)(=O)=O	i	?	-3%	2%	-12%	-17%
CC1(C)CC(=O)N(Cc2ccccc2)C(=O)C1	i	i	9.2µM*	14%	12%	0%
O=C(C=Cc1ccccc1)Nc1ccccc1	i	?	-1%	-11%	-7%	2%
COCCNC(=O)C1(C)CCCN(C(=O)c2cccc(C#N)c2)C1 (stereo not given)	i	i	nt	18%	11%	nt
COc1ccccc1NC(=O)Nc1nc(CC(=O)NCc2ccccn2)cs1	i	i	12µM*	-11%	-7%	?
CCOc1ccc(OCCNC2CCCC2)cc1	?	i	-8%	-2%	-5%	0%
COC(=O)c1ccccc1NC(=O)c1ccc(F)cc1	i	i	1%	?	23%	-5%
COc1ccc(C=NNC(=S)NN=Cc2ccc(OC)c(OC)c2)cc1OC	0.23µM*	0.46µM*	?	-20%	-17%	?
Cc1ccc(C)c(S(=O)(=O)N2CCN(C(=O)CCNS(=O)(=O)c3ccccc3)CC2)c1	?	i	1%	-3%	3%	9%
CCCCCCCCCC[n+]1ccc(/C=C/c2c(C)[nH]c3ccccc23)c2ccccc21	?	5.8µM*	nt	nt	nt	nt
N#Cc1c(C(F)(F)F)cc(-c2ccccc2Cl)[nH]c1=O	?	?	7%	-7%	1%	15µM*
Cc1ccc(-c2nnc(CSc3nnc(COc4cccc5ccccc45)n3-c3ccccc3)o2)cc1	2.1µM*	?	-114%	-16%	?	1%
O=C(O)c1cc(N/N=C/c2cccc3ccccc23)ccc1Cl	i	i	-1%	-6%	1%	23µM*
Cn1cc(/C=N\NC(=O)C2COc3ccccc3O2)c2ccccc21 (stereo not given)	nt	nt	17%	nt	nt	5.8µM*
COc1cccc(-c2ncc3ccccn23)c1	i	i	2%	-14%	-5%	-3%
CC1CC1c1ccc(/C=C(\C#N)C(=O)Nc2ccc(Cl)cc2Cl)o1 (stereo not given)	?	i	nt	-2%	-10%	16µM*
CCCCC(=O)NC(c1ccc(Cl)cc1Cl)c1ccc2cccnc2c1O (stereo not given)	?	3.3µM*	1.2µM*	?	?	?
O=C(NCCC1CCCCN1S(=O)(=O)c1ccc(F)cc1)C(=O)Nc1ccccc1F (stereo not given)	i	i	-256%	0%	-2%	-5%
SMILES	KB-V1 MDR tox	KB-3-1 tox	SW480 rerep	HT1080-NT tox	HT1080 IDH1KD tx	MCF10A rereplic
Cc1ccc(-n2ncc3c2CCCC3NC(=O)CCN2CCCC2=O)cc1C (stereo not given)	i	i	8%	-1%	-8%	8%
COc1ccc(CC2S/C(=N/N=C/c3ccc(O)cc3)NC2=O)cc1 (stereo not given)	i	i	7%	-7%	-2%	-5%
O=c1[nH]c(=O)c2cc([N+](=O)[O-])cc([N+](=O)[O-])c2[nH]1	i	i	?	1%	-11%	-17%
CC(=O)c1cccc(N(CC(=O)Nc2ccc(S(=O)(=O)N3CCCC3)cc2)S(C)(=O)=O)c1	nt	nt	-6%	0%	-12%	-8%
C[C@@H]1CN([C@@H](C)CO)C(=O)Cc2cc(NC(=O)Nc3ccc(F)cc3)ccc2O[C@@H]1CN(C)Cc1ccc(Cl)c(Cl)c1	?	?	-27%	18µM*	?	20%
Cc1ccn2c(NC3CCCCC3)c(-c3ccc(SC4CCCCC4)cc3)nc2c1	18µM*	?	nt	9%	2%	nt
Cn1c(=NC(=O)C2=NNC(=O)CC2)sc2ccccc21	1.5µM*	3.3µM*	-1%	22%	28%	3%
CC(OC(=O)c1ccc(S(=O)(=O)NCc2ccco2)cc1)C(=O)Nc1ncc(Cl)cc1Cl (stereo not given)	i	i	1%	2%	-1%	-8%
CC(=O)Nc1cc(-c2cccc(C(=O)NCCN(C)C)c2)cn2c(-c3ccc(F)c(Cl)c3)cnc12	i	i	nt	16µM*	21µM*	nt
Cc1ccccc1OCC(=O)N/N=C/c1cccc2cccnc12	?	i	?	-14%	?	17%
COc1cccc(/C=C(/C(=O)OCC(=O)NC2CCCC(C)C2C)c2ccccc2)c1 (stereo not given)	i	i	-16%	?	?	18µM*
COc1cccc(C(=O)Nc2ccc3c(c2)CCCN3C(=O)c2cccs2)c1OC	?	9.2µM*!	-26%	?	?	18%
COc1ccc(CNC(=O)C(C)Sc2ccc(S(=O)(=O)N3CCOCC3)cn2)cc1 (stereo not given)	i	i	-1%	6%	19%	-1%
